A selection: hits, their analogues and other compounds. The true share with any hit is near 7.4%.
FXIa mix inh – FXIa protease inhibitors in compound pools, primary screen, biochemical, 10-compound mixtures; Coagulation factor XI (Homo sapiens), P03951; purified FXIa, fluorogenic substrate, pooled mixtures; inhibition, % at 5 µM; actives 0.19% (n = 62,000); AID 680, 2007;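 further: each value is inhibition by a whole ten-compound pool holding the compound; 0% = enzyme with no mixture and 100% = wells lacking enzyme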
FXIIa mix inh – human factor XIIa inhibitors, primary screen, biochemical, pooled compound mixtures, fluorogenic substrate | Coagulation factor XII (Homo sapiens), P00748 | purified FXIIa | inhibition, % at 5 µM | actives 0.2% (n = 62,000) | AID 684, 2007;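 further: 0% = enzyme without compound and 100% = no enzyme blank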
M1 agonist – M1 muscarinic receptor agonists, primary screen, CHO-M1 cells, Fluo-4 calcium, agonist mode; Fluo-4 calcium fluorescence; hits give high values; B-score at 10 µM; actives 3% (n = 64,000);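 active means fluorescence rise, raw or as B-score row- and column-corrected plate score, outside the 99.7% band of its plate's samples, either direction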
DAT uptake mod – changed hDAT dopamine uptake under cocaine IC80, either direction, primary screen, cocaine antagonist project, cell-based, LLC-PK1 hDAT, [14C]-dopamine uptake, MLSMR; Sodium-dependent dopamine transporter (Homo sapiens), Q01959; LLC-PK1 hDAT cells, [14C]-dopamine uptake with cocaine IC80; actives deviate in either direction; B-score at 10 µM; actives 1.3% (n = 110,000); AID 449768, 2010;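 active means Z score or B-score, a plate-position-corrected score, falls beyond the plate's 99.7% confidence bounds, in either direction; inactive means both scores lie inside the 99.7% bounds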;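 further: scored against the spread of the other compound wells on the same plate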
D1 mod – D1 CRE-luciferase signal change, two-sided – cell-based, HEK293 D1, dopamine EC30, D1 allosteric modulator project, primary screen; D(1A) dopamine receptor (Homo sapiens), P21728; dopamine EC30 potentiation; actives deviate in either direction; B-score at 10 µM; actives 5.9% (n = 58,000);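 active means luminescence count or its row- and column-corrected plate score outside the 99.7% band of the plate's sample wells, on either side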
M1 antag – antagonists of rat M1 muscarinic receptor. Muscarinic acetylcholine receptor M1 (Rattus norvegicus), P08482. CHO-M1 cells, Fluo-4 calcium, ACh EC80 antagonist mode; hits give low values. B-score at 10 µM. actives 3.4% (n = 64,000). AID 628, 2007;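 active means calcium fluorescence response, raw or row-and-column corrected B-score, differing from the plate sample mean either way at a set confidence level, mostly lower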
Target sequence (P08482 whole entry, looked up): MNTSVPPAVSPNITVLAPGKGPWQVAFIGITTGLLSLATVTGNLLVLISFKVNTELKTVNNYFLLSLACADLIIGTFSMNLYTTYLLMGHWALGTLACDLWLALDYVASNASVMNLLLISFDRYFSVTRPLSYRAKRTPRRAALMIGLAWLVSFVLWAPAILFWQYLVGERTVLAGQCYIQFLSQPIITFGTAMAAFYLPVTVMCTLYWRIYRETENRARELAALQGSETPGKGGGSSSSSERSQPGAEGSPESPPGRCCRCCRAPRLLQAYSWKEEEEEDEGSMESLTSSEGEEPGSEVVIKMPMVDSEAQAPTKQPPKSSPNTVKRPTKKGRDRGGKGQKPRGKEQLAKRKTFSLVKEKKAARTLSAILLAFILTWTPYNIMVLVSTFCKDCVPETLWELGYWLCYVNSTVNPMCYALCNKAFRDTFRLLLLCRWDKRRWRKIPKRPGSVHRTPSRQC
M1 antag confirm – rat M1 muscarinic receptor antagonists, confirmation, CHO cells, Fluo-4 calcium, duplicate. calcium response (max-min fluorescence) at 10 µM. actives 43% (n = 1,700). ACh EC80 antagonism; hits give low values. shares compounds with M1 antag;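 active means calcium response below the same-plate mean of wells given acetylcholine alone at its 80%-effect dose, minus 3 SD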;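 further: raw fluorescence intensity difference in arbitrary instrument units and not normalized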
mGluR4 antag – human mGluR4 response to M1 antagonist hits, M1 allosteric modulator project, cell-based, antagonist mode, secondary assay 1. shares compounds with M1 antag. AID 678, 2007. actives 0.9% (n = 1,700). CHO-mGluR4 calcium flux, Fluo-4 fluorescence, glutamate EC80; hits give low values. fluorescence response (max-min) at 10 µM;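 active means fluorescence response below the plate's average for near-maximal glutamate wells, less 3 SD of those wells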;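 further: raw unnormalized fluorescence span taken in the window right after glutamate addition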
The depositor's hits bear a star. Unless noted, no stated cut-off is given here; in the data, active means inhibition above about 20% (passing the limit was not always enough); inactive means the rest.

`COc1cccc2cc(-c3cn4cccc(C)c4n3)c(=O)oc12` gave FXIa mix inh 7, FXIIa mix inh 8, M1 agonist -0.054, DAT uptake mod 0.35, D1 mod 0.97 and M1 antag -0.38.
Screening COc1ccc(-c2ccc([C@H]3[C@H]4C=CC[C@@H](C)[C@@H]4C(=O)N3Cc3ccccc3)c(F)c2)cc1C returned DAT uptake mod 0.091.
For Cn1c(=O)cc(SCC(=O)N2CCN(Cc3ccc4c(c3)OCO4)CC2)c2ccccc21 the results were FXIa mix inh 4, FXIIa mix inh -16, M1 agonist 0.46, DAT uptake mod -0.78, D1 mod 0.22, M1 antag -2.1*, M1 antag confirm 474* and mGluR4 antag 195.
Cc1cc(C)n(CC2CC(=O)N(c3ccc(Cl)c(Cl)c3)C2=O)n1 (configuration not stated) was read as FXIa mix inh 20, FXIIa mix inh 2, M1 agonist -0.5, DAT uptake mod 0.34, D1 mod 0.51, M1 antag -2.6*, M1 antag confirm 717 and mGluR4 antag 222.
`CCN(CC)CCOC(=O)c1c(C)oc2ccc(O)cc12` gave FXIa mix inh 9, FXIIa mix inh 7, M1 agonist 0.048, DAT uptake mod -0.017, D1 mod -1.6, M1 antag -3.3*, M1 antag confirm 296* and mGluR4 antag 258.
`CCN(CC)S(=O)(=O)c1cccc(-c2nnc(C(=O)c3ccc(C(F)(F)F)cc3)o2)c1` gave FXIa mix inh 7, FXIIa mix inh 3, M1 agonist -0.034, DAT uptake mod 0.2, D1 mod 0.16 and M1 antag -0.56.
Screening Cc1cc(N2CCC(N(C)C3CCCC3)CC2)nc2cc(O)ccc12 returned FXIa mix inh 0, FXIIa mix inh 4, M1 agonist -0.48, DAT uptake mod 0.27, M1 antag -0.69*, M1 antag confirm 579* and mGluR4 antag 187.
`CCN1CCc2c(C#N)c(N3CCOCC3)nc(NCc3ccccc3)c2C1` gave FXIa mix inh -6, FXIIa mix inh 0, M1 agonist -2, DAT uptake mod -0.081, D1 mod 0.93, M1 antag -2.2*, M1 antag confirm 572 and mGluR4 antag 195.
O=C(CCSc1ccccc1)N1CCOCC1 was read as FXIa mix inh 5, FXIIa mix inh 0, M1 agonist 0.14, DAT uptake mod -0.23, D1 mod -0.85 and M1 antag 0.41.
`COc1ccc(-c2coc3cc(O)ccc3c2=O)cc1O` gave DAT uptake mod 1.4.
Screening Nc1c(-c2ccc(Cl)cc2)nnn1-c1ccccc1 returned FXIa mix inh -10, FXIIa mix inh -19, M1 agonist 0.41, DAT uptake mod 0.23, D1 mod -1.7, M1 antag -3.2*, M1 antag confirm 642 and mGluR4 antag 180.
Screening O=C1c2ccccc2C(=O)N1CCCOc1ccccc1 returned FXIa mix inh 3, FXIIa mix inh 12, M1 agonist -0.014, DAT uptake mod 0.18 and M1 antag -0.098.
`CCn1c2ccccc2c2cc(C3C(C#N)=C(C)NC(C)=C3C#N)ccc21` gave FXIa mix inh -11, FXIIa mix inh 1, M1 agonist -1.5, DAT uptake mod -0.27, D1 mod -0.75 and M1 antag 0.97.
Screening CCOC(=O)c1c(NC(=O)CSc2nnc(CNc3ccc(Cl)cc3)o2)sc(C)c1C returned DAT uptake mod -0.46.
`Cc1ccc(C)c(N2C(=O)CC(N3CCN(Cc4ccc5c(c4)OCO5)CC3)C2=O)c1` (configuration not stated) gave FXIa mix inh 5, FXIIa mix inh -1, M1 agonist -0.59, DAT uptake mod -0.59, D1 mod -0.7, M1 antag -2.9*, M1 antag confirm 542* and mGluR4 antag 178.
For CCN1CCN(c2ccc(NC(=O)c3ccc4c(c3)OCO4)cc2)CC1 the results were FXIa mix inh 3, FXIIa mix inh 6, M1 agonist 0.068, M1 antag -3*, M1 antag confirm 398* and mGluR4 antag 267.
`COC(=O)c1[nH]c2ccc(C)cc2c1NC(=O)NC1CCCCC1` gave DAT uptake mod 0.19.
Screening COc1cccc(C(c2nnnn2Cc2ccco2)N2CCN(c3cccc(C)c3C)CC2)c1OC (configuration not stated) returned FXIa mix inh 23, FXIIa mix inh 1, M1 agonist -0.31, DAT uptake mod 0.065, D1 mod -0.0079, M1 antag -4.3*, M1 antag confirm 639 and mGluR4 antag 202.
`O=C(NCCN1CCOCC1)C1CCC(=O)N1C1CCCCC1` (configuration not stated) gave FXIa mix inh -3, FXIIa mix inh 7, M1 agonist 1.2, DAT uptake mod 0.16, D1 mod -0.51, M1 antag -1.4*, M1 antag confirm 457 and mGluR4 antag 188.
For CCn1c(SC(C)C)nnc1-c1cc(-c2ccccc2)sc1N the results were DAT uptake mod 1.6.
For CCN1CCN(C(c2cccs2)C(C)NC(=O)c2cccnc2)CC1 (configuration not stated) the results were FXIa mix inh 7, FXIIa mix inh 1, M1 agonist -0.086, DAT uptake mod -0.24, D1 mod -4.4*, M1 antag -1.4*, M1 antag confirm 578* and mGluR4 antag 239.
C=CCc1ccccc1OCC(O)CN1CCN(c2ccc(C)cc2)CC1 (configuration not stated) was read as FXIa mix inh -2, FXIIa mix inh 1, M1 agonist -0.065, DAT uptake mod 0.71 and M1 antag 0.66.
`CCCOC(=O)c1ccc(OCC(O)CN2CCN(C(=O)c3ccccc3)CC2)cc1` (configuration not stated) gave FXIa mix inh 12, FXIIa mix inh -4, M1 agonist -0.36, DAT uptake mod -0.21, D1 mod 0.3, M1 antag -2*, M1 antag confirm 502 and mGluR4 antag 240.
For O=C(NCc1ccc2c(c1)OCO2)C1CC(=O)N(C2CCCC2)C1 (configuration not stated) the results were FXIa mix inh 9, FXIIa mix inh -3, M1 agonist -0.56, DAT uptake mod -0.1, D1 mod -0.76, M1 antag -2.9*, M1 antag confirm 515 and mGluR4 antag 222.

Compound activity (PubChem)
